According to the supplement of paper PMC13380429:

Columns and labels:
[1] = system: Vero E6 infected with SARS-CoV-2; assay: morphology score (similarity to uninfected cells); higher = more like uninfected cells; conditions: 24 h
[2] = system: Vero E6 infected with SARS-CoV-2; assay: SARS-CoV-2 infection rate relative to infected DMSO; higher = more infection, active = 60 or less; conditions: 24 h

CCn1c(O)nnc1-c1ccc(Cl)cc1 [5-(4chlorophenyl)-4-ethyl-2,4-dihydro-3H-1,2,4-triazol-3-one] (0.833333 µM)
morphology score [1]: 0.0166
SARS-CoV-2 infection rate [2]: 110% (inactive)

Cc1cc(C(=O)Nc2cc(Oc3ccc4nc(NC(=O)C5CC5)cn4n3)ccc2C)n(C)n1 (10 µM)
morphology score [1]: 0.227
SARS-CoV-2 infection rate [2]: 102% (inactive)

CCCCCCCCCCCCCC(=O)OC(C)C [isopropyl-myristate] (10 µM)
morphology score [1]: 0.235
SARS-CoV-2 infection rate [2]: 95.5% (inactive)

CS(=O)(=O)c1ccc(Cn2c3c(c4cc(F)cc(F)c42)CCCC3CC(=O)O)cc1 (stereo not given) (10 µM)
morphology score [1]: 0.144
SARS-CoV-2 infection rate [2]: 90% (inactive)

C=C(C)[C@H]1CN[C@H](C(=O)O)[C@H]1CC(=O)O [kainic-acid] (10 µM)
morphology score [1]: 0.338
SARS-CoV-2 infection rate [2]: 79% (inactive)

CO[C@@H]1[C@@H](OC(N)=O)[C@@H](O)[C@H](Oc2ccc3c(O)c(NC(=O)c4ccc(O)c(CC=C(C)C)c4)c(=O)oc3c2C)OC1(C)C [novobiocin] (10 µM)
morphology score [1]: 0.165
SARS-CoV-2 infection rate [2]: 95% (inactive)

CC1=NN(c2ccc(C)c(C)c2)C(=O)/C1=N\Nc1cccc(-c2cccc(C(=O)O)c2)c1O [eltrombopag] (10 µM)
morphology score [1]: 0.143
SARS-CoV-2 infection rate [2]: 99% (inactive)

N=C(N)NCCC[C@@H](NC(=O)[C@@H]1CCCN1C(=O)[C@@H]1CSSCCC(=O)N[C@@H](Cc2ccc(O)cc2)C(=O)N[C@@H](Cc2ccccc2)C(=O)N[C@@H](CCC(N)=O)C(=O)N[C@@H](CC(N)=O)C(=O)N1)C(=O)NCC(N)=O [desmopressin-acetate] (10 µM)
morphology score [1]: 0.0379
SARS-CoV-2 infection rate [2]: 97.5% (inactive)

O=c1[nH]c(=O)n([C@H]2C[C@H](O)[C@@H](CO)O2)cc1Br [broxuridine] (0.833333 µM)
morphology score [1]: 0.0347
SARS-CoV-2 infection rate [2]: 108% (inactive)

Cc1cc2c(C(C)C)c(O)c(O)c(C=O)c2c(O)c1-c1c(C)cc2c(C(C)C)c(O)c(O)c(C=O)c2c1O [gossypol] (0.833333 µM)
morphology score [1]: -0.0839
SARS-CoV-2 infection rate [2]: 104% (inactive)

CCCCCCCCCCCCOS(=O)(=O)O [dodecyl-sulfate] (10 µM)
morphology score [1]: 0.0848
SARS-CoV-2 infection rate [2]: 103% (inactive)

COC(=O)c1ccccc1O [methyl-salicylate] (10 µM)
morphology score [1]: -0.162
SARS-CoV-2 infection rate [2]: 110% (inactive)

Cc1ccc(S(=O)(=O)c2ccc([N+](=O)[O-])o2)cc1 (0.833333 µM)
morphology score [1]: 0.215
SARS-CoV-2 infection rate [2]: 68% (inactive)

CN1C[C@@H]2C[C@H]1CN2c1cc2c(cc1F)c(=O)c(C(=O)O)cn2C1CC1 [danofloxacin] (10 µM)
morphology score [1]: 0.319
SARS-CoV-2 infection rate [2]: 100% (inactive)

O=C(OCC(O)CO)c1ccccc1Nc1ccnc2cc(Cl)ccc12 (stereo not given) [glafenine] (10 µM)
morphology score [1]: 0.535
SARS-CoV-2 infection rate [2]: 83% (inactive)

CN1C(C(=O)Nc2ccccn2)=C(O)c2sccc2S1(=O)=O [tenoxicam] (10 µM)
morphology score [1]: -0.0614
SARS-CoV-2 infection rate [2]: 108% (inactive)

CC(CNS(=O)(=O)C(C)C)c1ccc(-c2ccc(C#N)cc2)cc1 (stereo not given) (10 µM)
morphology score [1]: -0.219
SARS-CoV-2 infection rate [2]: 114% (inactive)

CCc1c(C(=O)C(N)=O)c2c(OCC(=O)O)cccc2n1Cc1ccccc1 [varespladib] (10 µM)
morphology score [1]: 0.0669
SARS-CoV-2 infection rate [2]: 108% (inactive)

COc1cc(COc2cc(N)c(Cl)cc2C(=O)CCC2CCN(CCNS(C)(=O)=O)CC2)cc(OC)c1 (0.833333 µM)
morphology score [1]: 0.265
SARS-CoV-2 infection rate [2]: 102% (inactive)

CC(C)[C@@H]1CC[C@@H](C)C[C@H]1O [levomenthol] (10 µM)
morphology score [1]: -0.181
SARS-CoV-2 infection rate [2]: 108% (inactive)

COc1cc(Nc2nc3ccccc3nc2NS(=O)(=O)c2ccc(NC(=O)c3ccc(C)c(OC)c3)cc2)cc(OC)c1 (10 µM)
morphology score [1]: 0.0476
SARS-CoV-2 infection rate [2]: 119% (inactive)

c1ccc2cc(C3=NCCN3)ncc2c1 (10 µM)
morphology score [1]: 0.119
SARS-CoV-2 infection rate [2]: 102% (inactive)

CN(C)CCOC(c1ccc(Cl)cc1)c1ccccn1 (stereo not given) [carbinoxamine] (10 µM)
morphology score [1]: 0.075
SARS-CoV-2 infection rate [2]: 96% (inactive)

CC(C)(C)c1ccc(-c2nc3c(N4CCN(Cc5ccc6nccnc6c5)CC4)cccc3[nH]2)cc1 (0.833333 µM)
morphology score [1]: 0.0532
SARS-CoV-2 infection rate [2]: 102% (inactive)

Cc1ccnc2c1CCCC2C(N)=S (stereo not given) [isotiquimide] (10 µM)
morphology score [1]: 0.0559
SARS-CoV-2 infection rate [2]: 113% (inactive)

CC1(C)CNc2cc(NC(=O)c3cccnc3NCc3ccncc3)ccc21 [motesanib] (10 µM)
morphology score [1]: 0.196
SARS-CoV-2 infection rate [2]: 108% (inactive)

O=C(NC(O)C(Cl)(Cl)Cl)NC(O)C(Cl)(Cl)Cl (stereo not given) [dicloralurea] (10 µM)
morphology score [1]: 0.108
SARS-CoV-2 infection rate [2]: 106% (inactive)

Cc1ccc(-c2ncn(-c3ccc(Nc4nccc(-c5cccc(N6CCOCC6)c5)n4)cc3)n2)cn1 (10 µM)
morphology score [1]: -0.292
SARS-CoV-2 infection rate [2]: 102% (inactive)

O=[N+]([O-])C(Br)(CO)CO [bronopol] (10 µM)
morphology score [1]: -0.0828
SARS-CoV-2 infection rate [2]: 108% (inactive)

CCCC(=O)C1(c2ccccc2)CCN(C(=O)[C@@H](Cc2ccc(OC)cc2)NC(=O)[C@@H](N)Cc2cncn2C)CC1 (10 µM)
morphology score [1]: 0.106
SARS-CoV-2 infection rate [2]: 98% (inactive)
